An excerpt weighted towards active compounds, which were near 5.4% of everything screened.
Six1-Eya2 blk: qHTS Assay for Inhibitors of the Six1/Eya2 Interaction | Homeobox protein SIX1 (Homo sapiens) + Protein phosphatase EYA2 (Homo sapiens), … | AlphaScreen GST-Six1/His-Eya2 binding, biochemical; stronger effect = lower value | activity change, % (no concentration beside the values) | 360,000 compounds, 0.56% hits | AID 651725, 2012; in the data active = activity change below about -65%; inconclusive = mostly about -30% to -63%; also: % is scaled to controls: 0 for no effect and ±100 for the full control effect
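Six1/Eya2 binding was read as AlphaScreen signal after compounds were pinned into GST-Six1 plus His-tagged Eya2 (5X stock 250/500 nM) in pH 8.0 Tris/NaCl/TCEP buffer, beads added, then incubated 1 h, 37 C, dark.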
p53 reactivator: qHTS assay for re-activators of p53 using a Luc reporter; 320,000 compounds, 0.063% hits; Potency, µM (top dose mostly 92.2 µM), without a hit: top-dose activity change, positive = activation, actives largely listed as activators; H1299 p53-A138V BP100-luciferase reporter, luminescence, 24 h; AID 504706, 2011; also: potency is read from the fitted curve at half-maximal effect; % of control where 0% means no effect; nearly all actives have a fitted effect of over 45% in size
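p53-null H1299 cells stably carrying temperature-sensitive p53-A138V and a BP100-luciferase reporter were pinned with compounds (4-point, 1:5 series) and held 24 hrs at 37 deg C. Luminescence was read 10 min after detection reagent.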
RORg inh: qHTS for inhibitors of ROR gamma transcriptional activity; Drosophila S2 Gal4-RORgamma UAS-luciferase reporter, 20 h; 310,000 compounds, 5.4% hits; Nuclear receptor ROR-gamma (Mus musculus), P51450; Potency, µM (doses to about 53.6 µM), for the others: top-dose activity change, negative = inhibition, hits mostly inhibitors; AID 2551, 2010; also: potency is read from the fitted curve at half-maximal effect; % is scaled to controls: 0 for no effect and ±100 for the full control effect; nearly all actives have a fitted effect of over 60% in size
Target sequence (P51450 whole entry, looked up, the tested form may be a part): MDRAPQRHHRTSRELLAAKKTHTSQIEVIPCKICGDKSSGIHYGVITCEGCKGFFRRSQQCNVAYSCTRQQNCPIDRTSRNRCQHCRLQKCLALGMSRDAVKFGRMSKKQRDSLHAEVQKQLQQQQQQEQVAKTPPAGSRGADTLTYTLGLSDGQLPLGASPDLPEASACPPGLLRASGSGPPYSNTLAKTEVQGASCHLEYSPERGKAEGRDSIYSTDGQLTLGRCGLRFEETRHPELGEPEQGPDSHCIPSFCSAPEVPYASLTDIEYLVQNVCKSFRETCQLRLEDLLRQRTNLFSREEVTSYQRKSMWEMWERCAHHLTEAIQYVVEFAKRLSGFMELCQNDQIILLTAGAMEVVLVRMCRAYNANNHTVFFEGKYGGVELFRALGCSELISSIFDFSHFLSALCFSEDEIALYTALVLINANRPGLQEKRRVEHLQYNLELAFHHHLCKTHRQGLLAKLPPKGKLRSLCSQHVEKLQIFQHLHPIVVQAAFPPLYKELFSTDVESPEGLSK
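Drosophila Schneider cells stably carrying a metallothionein-driven Gal4 DBD–ROR gamma fusion and a UAS-Photinus luciferase reporter were exposed to compound for 1 hr, then induced with copper sulfate (700 uM final) for 20 hr at ambient temperature before luminescence reading.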
Gal4-VP16 FLuc: VP16 counterscreen qHTS for inhibitors of ROR gamma transcriptional activity | Drosophila S2 Gal4-VP16 UAS-luciferase, luminescence, 20 h | Potency, µM (titrated, usually from 53.6 µM), for the others: at the highest dose activity, negative = inhibition, actives largely listed as inhibitors | 310,000 compounds, 3.5% hits | AID 2546, 2010;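 also: Gal4-VP16 expression switched on by copper sulfate through the metallothionein promoter; potency is read from the fitted curve at half-maximal effect; % is scaled to controls: 0 for no effect and ±100 for the full control effect; nearly all actives have a fitted effect of over 50% in size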
CtBP-E1A inh: qHTS Assay for Inhibitors of the CtBP/E1A Interaction; AlphaScreen GST-E1A/His-CtBP binding, 1536-well; stronger effect = lower value; activity change, % (no concentration beside the values); AID 651724, 2012; CtBP / adenovirus E1A interaction (AlphaScreen); 340,000 compounds, 0.49% hits; in the data active = activity change below about -65%; inconclusive = mostly about -30% to -63%; also: % is scaled to controls: 0 for no effect and ±100 for the full control effect
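Protein mix (5X: 125 nM each GST-E1A, His-CtBP) was incubated with pinned compound 2 h at 37 deg C in dark, in 50 mM Tris pH 8.0 buffer with 300 mM NaCl. Glutathione donor and nickel acceptor beads followed; AlphaScreen signal read after 1 h.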
An asterisk follows results filed as active; ? = inconclusive; . = no result shown; [ ] = dose if it differs, or a comment. Unless noted, calls follow the shape of the dose curve; as a rule, active = well fitted curve in the direction sought with a large enough effect; inconclusive = small, poorly fitted or top-dose-only effect, or another doubt; inactive = no such curve, though single readings can be large; an effect the other way counts as inactive or inconclusive.

SMILES	Six1-Eya2 blk	p53 reactivator	RORg inh	Gal4-VP16 FLuc	CtBP-E1A inh
Cc1ccc(C)c(S(=O)(=O)N/N=C2/CCCc3ccccc32)c1	-2	-2%	5%	13%	5
Cc1cc(C(=O)NC2CCCc3c2cnn3-c2ccc(C)c(C)c2)n(C)n1 (configuration not stated)	9	-19%	?	0.0079µM*	3
CN(C)c1ccc(N=Nc2ccccc2C(=O)OCC(=O)N(C)C2CCCCC2)cc1	-23	?	-18%	-29%	-19
CCc1cccc(NC(=S)N(CCN(C)C)C(C)c2ccncc2)c1 (configuration not stated)	1	0%	14µM*	-2%	.
CCn1cc(C=C2C(=O)c3ccccc3C2=O)c2ccccc21	2	-1%	15%	7%	1
C=CCOC(=O)C1=C(C)NC(SCC(=O)Nc2nccs2)=C(C#N)C1c1cccs1 (configuration not stated)	-5	-2%	?	?	-1
O=C(N/N=C(\CC(=O)c1cccs1)C(F)(F)F)c1cccnc1	5	1%	-34%	-4%	6
O=C(CCc1ccc(O)c(O)c1)NNC(=S)Nc1ccc(Br)cc1Cl	105	-1%	11µM*	?	-8
CC1CCN(C(=S)Nc2ccc(SC(F)F)cc2)CC1	17	?	7.9µM*	11µM*	-4
CCn1c2ccccc2c2nnc(SCC(=O)Nc3ncccn3)nc21	0	4%	-22%	-2%	2
Cc1c(NC(=O)CN2CCN(c3cccc(Cl)c3)CC2)c(=O)n(-c2ccccc2)n1C	-4	3%	10%	-4%	-2
COc1cnc(-c2ccccn2)nc1N(C)C	-89*	?	18µM*	?	-94*
CC1=C(C(=O)OCc2ccccc2)C(c2ccccc2)NC(=O)N1CCCCCC(=O)O (configuration not stated)	-1	0%	44%	21%	2
COc1ccccc1Cn1c(=S)[nH]c2ccc(F)cc2c1=O	-4	0%	16µM*	11µM*	0
CC(=O)Nc1c2c(nn1-c1ccccc1C)CS(=O)(=O)C2	-2	1%	10%	0%	0
Cc1ccc(S(=O)(=O)N2CCN(C(=O)COC(=O)/C=C/c3ccc(F)cc3)CC2)c(C)c1	-6	3%	.	.	-25
c1ccc(-c2cccc(-c3ccccn3)n2)nc1	-91*	30%	?	-12%	-101*
CCS(=O)(=O)NCc1ccc2[nH]c3c(c2c1)CCCC3	.	-3%	13%	1%	.
CCC1CCCCN1c1cc(C)nc2cc(-c3cccc(C)c3)nn12 (configuration not stated)	5	6%	10µM*	-27%	1
CCOC(=O)[C@]12CCCC=C1N(Cc1ccccc1)C(=O)[C@H](CC(=O)NCC1CCCCC1)C2	10	.	.	.	-17
COc1cc(C(=O)NCC(=O)N/N=C/c2ccc(-c3cccc([N+](=O)[O-])c3)o2)cc(OC)c1OC	-19	-3%	?	1%	0
Cc1c(Cl)cccc1NC(=S)N1CCC(N(C)CC2CCCO2)CC1 (configuration not stated)	-6	1%	-20%	4%	0
CCOc1ccccc1CNc1ncnc2ccc(-c3c(C)noc3C)cc12	.	-26%	40µM*	?	.
O=C(CC12CC3CC(CC(C3)C1)C2)NC(=S)N1CCCCC1	-1	12%	4.5µM*	3.5µM*	2
C[C@H](CO)N1C[C@H](C)[C@@H](CN(C)C(=O)NC2CCCCC2)Oc2c(NC(=O)Nc3ccc(C(F)(F)F)cc3)cccc2C1=O	26	-3%	.	.	0
SMILES	Six1-Eya2 blk	p53 reactivator	RORg inh	Gal4-VP16 FLuc	CtBP-E1A inh
CN(C)c1ccc(/C=N/NC(=O)C(O)(c2ccccc2)c2ccccc2)o1	-1	9%	8.9µM*	11µM*	-3
S=c1[nH]nc(-c2ccccn2)n1/N=C/c1ccco1	-74*	-5%	-24%	0%	0
O=C(N/N=C\C=C\c1ccc([N+](=O)[O-])o1)c1cccs1	-18	?	7.9µM*	11µM*	-8
CCCCCCC(=O)N(O)C1CC(=O)N(c2ccc(Cl)cc2)C1=O (configuration not stated)	-4	-7%	?	?	4
COc1ccc(NC(=S)N(CCc2c(C)[nH]c3ccc(C)cc23)Cc2cccnc2)cc1	-15	2%	?	2%	-26
Cc1cccc(-n2c(CCc3ccccc3)nnc2SCC(=O)c2ccccc2)c1	-7	2%	?	11µM*	11
Cc1n[nH]c(=S)n(NC(=O)/C=C/C(=O)Nn2c(=S)[nH]nc(C)c2=O)c1=O	-88*	-2%	-12%	-14%[10 µM]	?
CCOC(=O)Cc1cc(=O)n2[nH]c(-c3ccc(Cl)cc3)cc2n1	-2	4%	-22%	-4%	2
COc1ccc(C(=O)C(c2ccccc2)N2CCOCC2)cc1 (configuration not stated)	3	-1%	1%	5%	2
COC(=O)COc1ccc(S(=O)(=O)Nc2cc(OC)ccc2OC)cc1	.	-10%	5µM*	25µM*	.
CC1CCCC(NC(=S)Nc2cccc(S(=O)(=O)N(C)C)c2)C1C (configuration not stated)	-5	-1%	13µM*	?	-1
CCOC(=O)c1sc(NC(=O)CNC(=O)Cn2cnc3sc(C)c(C)c3c2=O)nc1C	0	-9%	-13%	10%	0
CC1CC=CC2C1C(=O)N(Cc1ccccc1)C2c1ccc(F)c(/C=C/c2ccccc2)c1 (configuration not stated)	.	.	2%	6%	.
Cc1ccc2ncccc2c1NC(=S)NC(=O)c1ccccc1	-1	-3%	8.9µM*	25%	-1
Oc1c(N=NC(=S)Nc2ccccc2F)c2ccccc2n1Cc1cccc(Cl)c1	?	-2%	?	3.5µM*	?
Cc1cccnc1CN1CCN(Cc2nc(C(c3ccccc3)c3ccccc3)no2)CC1	-9	-2%	11µM*	-25%	2
COc1ccc(C(=O)Oc2ccc(/C=N/O)cc2)cc1	-5	17%	11µM*	11µM*	-2
CSc1nc2nc3c(cc2c(=O)n1-c1ccccc1C)CCCC3	-5	2%	-15%	5µM*	4
CCOC(=O)CCN1C(=O)[C@@H]2[C@H]3C(=CC[C@H]2C1=O)C(=O)[C@H]1O[C@H]1[C@H]3O	.	.	2.2µM*	-84%[10 µM]	.
Oc1ccc(C=NNc2ccccn2)c(O)c1	-91*	.	.	.	-5
CCCn1c(CC)nc([N+](=O)[O-])c1S(=O)(=O)c1ccccc1	3	-16%	7.9µM*	18µM*	4
C/C(=N\Nc1nc2ccccc2[nH]1)c1ccccn1	.	8.9µM*	2.5µM*	-70%	.

Assay outcomes (PubChem)
